Assay outcomes as filed in PubChem BioAssay.
Shiga toxin inh = blocks Shiga toxin action in Vero cells; AID 2315; inhibition, % at 38.7 µM; 290,000 compounds, 9.2% hits; Vero cells, Shiga toxin protein synthesis inhibition reporter; in the data active = inhibition mostly above about 28%, no sharp cut-off; inactive = mostly below about 43%; also: 0% is about no effect
SARS PLP yeast = blocks SARS-CoV papain-like protease in a yeast assay; Potency, µM (top dose mostly 32.9 µM), inactives show top-dose activity, positive = growth rescue, actives largely listed as activators; S. cerevisiae expressing SARS-CoV PLpro, growth rescue; 330,000 compounds, 0.19% hits; calls by dose curve; also: potency is read from the fitted curve at half-maximal effect; 0% is about no effect; nearly all actives have a fitted effect of over 55% in size
AMA1 RON2 block = AMA1-RON2 (P. falciparum) interaction inhibition | AlphaScreen AMA1-biotinylated RON2 peptide binding | Potency, µM (doses to about 58.2 µM), for the others: at the highest dose activity change, negative = inhibition, usual class: inhibitors | 360,000 compounds, 0.2% hits | AID 720542;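 also: potency is read from the fitted curve at half-maximal effect; 0% = vehicle wells and -100% = peptide control; nearly all actives have a fitted effect of over 45% in size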
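AMA1 (3D7) with his tag at 25 nM final met compounds first, then biotinylated RON2 peptide at 25 nM; detection used donor plus acceptor beads, 10 µg/mL apiece, read by AlphaScreen after 30 min at room temperature.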
Pf growth 48h = inhibits P. falciparum growth in the first generation, 48 h | P. falciparum luciferase growth in erythrocytes, 48 h | Potency, µM (series often up to 28.7 µM), for inactives: top-dose activity change, negative = inhibition, usual class: inhibitors | 310,000 compounds, 5.9% hits | AID 504832; also: potency is read from the fitted curve at half-maximal effect; % is scaled to controls: 0 for no effect and ±100 for the full control effect
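Cell-based growth assay: transgenic P. falciparum expressing firefly luciferase, cultured in red cells within RPMI 1640 containing 0.5% w/v Albumax, 24 mM bicarbonate and gentamycin. A drop in luciferase activity indicates inhibition.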
CHX counter = counter-screen hit for Shiga toxin inhibitors, cycloheximide; max response, %; cell reporter, cycloheximide protein synthesis inhibition counterscreen; 300,000 compounds, 12% hits; AID 2314; in the data active = max response mostly above about 13%, no sharp cut-off; inactive = mostly below about 14%; also: read at 38.3 µM for the half of the compounds with a filed dose; 0% is about no effect
Pf growth 96h = P. falciparum growth inhibition at 96 hour, primary screen for plastid delayed-death inhibitors | P. falciparum luciferase reporter growth, 96 h | Potency, µM (highest dose often 28.7 µM), for the others: at the highest dose activity change, negative = inhibition, usual class: inhibitors | 320,000 compounds, 6.9% hits; also: potency is read from the fitted curve at half-maximal effect; % is scaled to controls: 0 for no effect and ±100 for the full control effect
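Readout is luminescence from an integrated firefly luciferase in P. falciparum. Red cells, 2% hematocrit and 0.05% parasitemia final, were cultured with compound through two parasite generations (96 hours) at 37 C, 5% CO2.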
Starred values were filed as active, the others as inactive; i = inactive; u = inconclusive; x = no result shown; [ ] = remark or other dose. A selection: hits, their analogues and other compounds. The true share with any hit is near 19%. Unless noted, calls follow the shape of the dose curve; as a rule, active = well fitted curve in the direction sought with a large enough effect; inconclusive = small, poorly fitted or top-dose-only effect, or another doubt; inactive = no such curve, though single readings can be large; an effect the other way counts as inactive or inconclusive.

SMILES | Shiga toxin inh | SARS PLP yeast | AMA1 RON2 block | Pf growth 48h | CHX counter | Pf growth 96h
O=C(c1cccs1)N1CCC(c2nc3c(nnn3Cc3c(Cl)cccc3Cl)c(=O)[nH]2)CC1 | -1.4 | 1.4% | 1.5% | 5.86µM* | -10.0 | u
Cc1ccc(-c2cc(C(=O)N3CCOCC3)c3cc(C)ccc3n2)cc1 | 26.6 | -4.1% | -28.2% | -22.8% | 21.0* | 52.1%
O=C(/C=C/c1c[nH]c2ccccc12)c1c(O)n(CCc2ccccc2)c(=O)[nH]c1=O | 28.5 | -1.6% | 11.6% | -26.9% | 21.4* | 10.6%
O=C(N/N=C/c1cccc([N+](=O)[O-])c1)c1ccc2nc[nH]c2c1 | -1.7 | 11.1% | 43.2% | x | -2.7 | -17.3%
O=C(c1cc(-c2ccncc2)nc2ccc(Br)cc12)N1CCN(Cc2ccc3c(c2)OCO3)CC1 | -1.9 | -2.3% | -1.1% | 10.4µM* | -1.5 | 4.6%
CC1CCCN(CCOCCOc2ccc(Cl)cc2Br)C1 (stereo not given) | 15.9 | -1.2% | -25.6% | 11.7µM* | -2.7 | 11.7µM*
Cc1ccc(-c2nc(NCc3cccnc3)c3ccccc3n2)cc1 | -5.3 | -13.8% | 8.1% | u | 14.5* | 75.5%
Oc1ccccc1-c1cc(-c2ccccc2Cl)[nH]n1 | 101.3* | x | 32.3% | -29.5% | 25.4* | x
Cc1ccc(-n2c(SCC(N)=O)nc3c(oc4ccccc43)c2=O)cc1 | 2.8 | 0.6% | 6.5% | 26.5% | 5.5 | 45.3%
Cc1ccc(CN2CCN(C/C(Cl)=C/c3ccccc3)CC2CCO)o1 (stereo not given) | -5.3 | -1.7% | -3.7% | -28.6% | 1.4 | 3.8%
Cc1[nH]n(C(N)=S)c(=O)c1N=Nc1ccc(S(=O)(=O)N2CCCC2)cc1 | 23.5 | -2.5% | -1.4% | 16.3% | 19.4* | 0.0%
CCCNC(=O)Cn1cnc2sc(C(=O)N3CCC4(CC3)OCCO4)c(C)c2c1=O | -5.8 | 0.3% | 5.8% | 7.8% | -7.5 | -0.2%
O=C(CN1CCCCC1)NNc1nc(-c2ccccc2)c2cc(Br)ccc2n1 | -2.9 | -1.1% | 86.2% | 0.0% | -3.1 | u
Cc1ccc(N=C2C(=O)Nc3ccc(Br)cc32)cc1 | 2.9 | -7.4% | -3.8% | u | 6.2 | 31.9%
Cc1cc(C)c(S(=O)(=O)N2CCN=C2c2ccccc2)cc1C | -5.9 | -1.5% | -10.8% | x | -0.1 | u
COCCn1cnc2c(c1=O)c1nc3ccccc3nc1n2/N=C/c1ccco1 | 4.2 | 2.5% | 12.4% | 19.4% | -1.6 | 47.6%
CCc1nnc(NC(=O)c2ccc(S(=O)(=O)N(C)Cc3ccccc3)cc2)o1 | -16.5 | -8.4% | 99.1% | 7.1% | -3.9 | 0.7%
Nc1nc(COC(=O)c2ccco2)nc(Nc2ccccc2)n1 | x | x | 35.8% | x | x | x
COc1ccc(C(=O)C2CCCN(C(=O)c3ccc(CSC)o3)C2)cc1F (stereo not given) | 17.4 | 7.2% | -8.4% | 9.7% | -2.8 | -12.1%
COc1c(Cl)ccc(Cl)c1C(=O)OCC(=O)O | 10.6 | 2.9% | 5.9% | 19.1% | -1.3 | 7.7%
Cc1ccc(NC(=O)C2CCCN(S(=O)(=O)c3c(C)noc3/C=C/N(C)C)C2)c(C)c1 (stereo not given) | -1.4 | -3.7% | -0.5% | u | -3.6 | 9.28µM*
COc1ccc(/C=N/Nc2ccc(C(=O)O)cc2)cc1Br | -0.4 | -6.7% | -12.5% | i | 9.1 | u
COc1cccc(C(C(=O)NC2CCCCC2)N(CC2CCCO2)C(=O)CNC(=O)c2ccco2)c1 (stereo not given) | -4.0 | 6.9% | -26.7% | u | -2.2 | 473.2%
O=C(NCc1ccccc1)c1cc(-c2cccs2)on1 | 77.1* | -6.2% | -4.0% | 48.9% | 42.7* | 3.3%
Cc1ccc(Sc2cc(Cl)nc(N)n2)cc1 | 36.9 | -16.0% | -4.1% | 5.5% | -1.7 | 56.3%
SMILES | Shiga toxin inh | SARS PLP yeast | AMA1 RON2 block | Pf growth 48h | CHX counter | Pf growth 96h
Cc1ccc(CNC(=O)CCC2CCCN(Cc3c(C)nn(C(C)C)c3C)C2)o1 (stereo not given) | 0.9 | -0.5% | -1.8% | -2.9% | 9.7 | 8.28µM*
COc1ccc(/C=C/c2cc(OC)cc(=O)o2)cc1 | 86.0* | x | x | x | 48.9* | x
Cc1cccc(NC(=S)N(C)C)c1C | 29.8* | 0.8% | 4.6% | 35.7% | -2.1 | 7.2%
O=C(C/C=N/OCc1ccc(Cl)cc1Cl)c1ccccc1 | 46.6 | 2.1% | 12.0% | u | 20.3* | 0.0%
O=C(c1cccs1)N1CCC(c2nc3c(nnn3Cc3cccc(Cl)c3)c(=O)[nH]2)CC1 | -7.8 | -1.3% | -6.0% | 4.65µM* | -0.7 | 13.5%
CN1CCN(CCOc2cccc(Cl)c2)CC1 | 8.2 | 2.7% | -4.4% | 67.9% | 7.7 | 10.4µM*
O=C(N/N=C/C1CCCCC1)c1cc(Cl)ccc1O | 45.3* | -0.2% | -9.5% | 51.2% | 13.0 | 112.2%
COc1cc2oc(=O)cc(CN3CCN(C(C)=O)CC3)c2cc1Cl | x | x | 9.6% | x | x | x
Fc1ccc(-c2csc3nnc(SCc4cccnc4)n23)cc1 | -5.8 | 2.6% | -6.1% | -1.4% | -1.2 | 20.9%
Cc1nc([N+](=O)[O-])c(Br)n1Cc1ccc(Cl)c(Cl)c1 | -4.1 | 0.8% | -6.9% | u | -4.3 | -18.3%
COc1cc(C(=O)NCC2CCCO2)ccc1OCc1ccc(Cl)cc1Cl (stereo not given) | x | 1.6% | 0.9% | 11.7µM* | x | 11.7µM*
O=C(CC(=O)Nc1ccccc1F)Nc1ccccc1F | 7.2 | 0.2% | -4.2% | -11.1%[0.00184 µM] | 6.8 | u
Cc1ccc(S(=O)(=O)N2CCCN(Cc3nc4ccccc4c(=O)[nH]3)CC2)cc1 | x | 2.3% | 0.8% | u | x | -14.0%
CCC(Cc1c(I)cc(I)c(O)c1I)C(=O)O (stereo not given) | x | x | x | -15.9% | x | 4.3%
COc1cc(OC)cc(C(=O)NCCn2ccc3ccccc32)c1 | -3.4 | -10.0% | -2.3% | x | 10.2 | u
CC(C)(C)c1nc(NC(=O)Nc2ccccc2)sc1Br | 71.3* | -4.1% | -4.8% | u | 45.6* | u
Cc1cc(N2CCN(S(=O)(=O)c3ccccc3)CC2)nc2c(C)cccc12 | -6.9 | 3.6% | 10.0% | -6.8% | -6.7 | 13.1µM*
CCCN(C(=O)C(=O)Nc1ccc2nc3n(c(=O)c2c1)CCCCC3)c1ccc(OCC)cc1 | 13.7 | -2.5% | -2.8% | 0.117µM* | 6.2 | -8.7%
CC1(C)CN=C(N(C(=O)Nc2ccccc2)c2ccccc2F)S1 | 61.7* | -0.4% | 0.9% | -28.6% | 16.6* | -10.7%
COc1cccc(C(=O)Nc2ccncc2)c1 | 25.3 | -3.3% | x | 21.0% | 8.1 | 20.3%
